Only some compounds are listed: those with a hit (about 19% of all), similar ones and a draw of the others.
TDP1 cell CPT: DT40-hTDP1 cell growth loss with CPT | chicken DT40 Tdp1-/-;hTDP1 cells + 20 nM CPT, ATP luminescence, 48 h | Potency, µM (doses to about 46.2 µM), usual class: inhibitors | 420,000 tested, 12% active; further: nearly all actives have a fitted effect of over 55% in size
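Chicken DT40 Tdp1-/- cells stably complemented with human TDP1 were seeded at 400 cells/well in medium containing 20 nM camptothecin, exposed to pin-transferred compounds, and grown at 37 °C for at least 48 hr. Viability was read as ATP luminescence.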
TDP1 cell noCPT: qHTS for Inhibitors of human tyrosyl-DNA phosphodiesterase 1 (TDP1): qHTS in cells in absence of CPT. DT40 Tdp1-/- hTDP1 cells, no CPT, ATP luminescence, 48 h. Potency, µM (highest dose often 46.2 µM), hits mostly inhibitors. 420,000 tested, 15% active. AID 686978, 2013; further: nearly all actives have a fitted effect of over 55% in size
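Compound effects on proliferation are scored in DT40 Tdp1-/-;hTDP1 cells in the absence of CPT. ATP levels (CellTiter-Glo luminescence) are recorded after a ≥48 hr, 37 °C incubation.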
HT1080-NT tox: kills 2HG-producing HT-1080-NT fibrosarcoma cells; HT-1080-NT fibrosarcoma viability, CellTiter-Glo ATP luminescence, 48 h; Potency, µM (top dose mostly 46.1 µM), actives largely listed as cytotoxic; 360,000 tested, 1.6% active; AID 686970;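 further: NT is the 2HG producing partner of a matched IDH1 knockdown line; nearly all actives have a fitted effect of over 55% in size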
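Compounds were tested in concentration-response format on HT-1080-NT cells for 48 hours at 37 degrees C. Cell viability came from CellTiter-Glo luminescence; curves were classified by r2, response magnitude and activity.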
IL-1B inflam inh: inhibitors of inflammasome signaling (IL-1 beta secretion); 360,000 tested, 4.7% active; activity change, % at 57.5 µM; THP-1 LPS/ATP IL-1B secretion, AlphaLISA, 16 h; hits give low values; in the data active means activity change below about -50%; inconclusive means mostly about -30% to -49%
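THP-1 cells pretreated 1 hr with compounds (up to 57.5 uM final), then stimulated with LPS (250 ng/mL final) plus ATP (1.25 mM final); secreted IL-1B measured by AlphaLISA after 16 hr, decreased signal indicating inhibition.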
HT1080 IDH1KD tx: kills HT-1080 cells with IDH1 knockdown | HT-1080 IDH1 knockdown viability, ATP luminescence, 48 h | Potency, µM (highest dose often 46.1 µM), usual class: cytotoxic | 360,000 tested, 2% active | AID 686971
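IDH1KD HT-1080 cells, 750/well, RPMI + 5% FBS; compound pinned after 2 h settling; 48 h, 37 °C; CellTiter-Glo luminescence; % activity normalised to DMSO and no-cell wells; curves fitted, classed by r2 and efficacy.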
Of the large screens only hits and unclear results are named; the others gave an inactive call. Unless noted, the call rests on the fitted dose curve; in most records, active means well fitted curve in the direction sought with a large enough effect; inconclusive means small, poorly fitted or top-dose-only effect, or another doubt; inactive means no such curve, though single readings can be large; an effect the other way counts as inactive or inconclusive.

Cc1ccc2nc(NC(=O)C3CC3C)sc2c1 (configuration not stated)	TDP1 cell CPT inconclusive, TDP1 cell noCPT inconclusive
COc1ccc(C(=O)Nc2cccc(-c3ccc4nncn4n3)c2)cc1OC	TDP1 cell CPT inconclusive
COC(=O)C(CC(C)C)NC(=O)c1cccs1 (configuration not stated)	none
COc1cc2c(cc1OC)-c1cc(Nc3ccc4c(c3)OCCO4)nc(=O)n1CC2	TDP1 cell noCPT inconclusive, IL-1B inflam inh -70.3
CCCc1[nH]nc2c1C(c1ccccc1OC)C(C#N)=C(N)O2 (configuration not stated)	TDP1 cell CPT inconclusive, TDP1 cell noCPT inconclusive, IL-1B inflam inh -53
CC(C)CN(C(=O)COC(=O)c1nc(Cl)ccc1Cl)c1c(N)n(Cc2ccccc2)c(=O)[nH]c1=O	none
CCOc1ccccc1N1CC(c2nc3ccccc3n2CCCOc2ccc(OC)cc2)CC1=O (configuration not stated)	none (no result: HT1080-NT tox, IL-1B inflam inh, HT1080 IDH1KD tx)
O=C(Cn1ccc2ccccc2c1=O)N1CCN(c2cccc(Cl)c2)CC1	TDP1 cell noCPT inconclusive
COc1ccc(/C=N/NC(=O)c2ccccc2Cl)cc1CSc1nc2ccccc2s1	TDP1 cell CPT 5.8µM, TDP1 cell noCPT 4.6µM, HT1080-NT tox 4.5µM, HT1080 IDH1KD tx inconclusive
CCN(C[C@H]1N[C@@](CC)(C(=O)OC)[C@H]2C(=O)N(Cc3ccccc3)C(=O)[C@@H]12)C(=O)c1ccc(C)cc1	TDP1 cell CPT inconclusive, TDP1 cell noCPT 15µM
CCc1ccc(NC(=O)C(=O)NCCN2CCN(Cc3ccc([N+](=O)[O-])cc3)CC2)cc1	TDP1 cell CPT 10µM, TDP1 cell noCPT 9.2µM
Cc1ccc2[nH]c3c(=O)n(CC(=O)NCc4ccco4)ncc3c2c1	none
CCOC(=O)Nc1nc(-c2ccc(Cl)cc2Cl)cs1	TDP1 cell CPT inconclusive, TDP1 cell noCPT 10µM
O=C(/C=C/c1ccc(Cl)c([N+](=O)[O-])c1)Nc1ccc(NC(=O)c2ccco2)cc1	none
C[C@](N)(C(=O)O)c1ccc(-c2nn[nH]n2)cc1	none (no result: HT1080-NT tox, IL-1B inflam inh, HT1080 IDH1KD tx)
Cc1cc2c3c(c1)C(C)CC(C)(C)N3C(=O)C2=C(C#N)C#N (configuration not stated)	TDP1 cell CPT inconclusive, TDP1 cell noCPT inconclusive
CSc1sc(C(=O)NC(=O)NCc2ccncc2)c(C)c1-c1ccon1	TDP1 cell CPT inconclusive, TDP1 cell noCPT 16µM
COc1ccc(COC(=O)CNC(=O)C2CCCCC2)cc1F	none
COCCN1C(=O)C(=O)/C(=C(/O)c2ccc(C)cc2)C1c1ccccn1 (configuration not stated)	none
COc1ccc(-c2cc(-c3ccc(O)cc3)nc(N)c2C#N)cc1OC	TDP1 cell CPT inconclusive, TDP1 cell noCPT inconclusive, HT1080 IDH1KD tx inconclusive
CCN(CC)C(=O)N1c2ccccc2Sc2ccccc21	TDP1 cell CPT inconclusive, TDP1 cell noCPT inconclusive
CC(c1ccccc1F)n1cc(C(=O)NCCc2ccco2)nn1 (configuration not stated)	TDP1 cell CPT inconclusive, TDP1 cell noCPT 18µM, IL-1B inflam inh inconclusive
O=S(=O)(c1ccccc1)c1nnn2c1nc(NC1CCN(Cc3ccccc3)CC1)c1cc(Cl)ccc12	TDP1 cell CPT 7.3µM, TDP1 cell noCPT 4.1µM, IL-1B inflam inh inconclusive
O=c1c2c([nH]c3ccc(Br)cc13)CCCC2	TDP1 cell CPT 23µM, TDP1 cell noCPT inconclusive
CCN(CC)S(=O)(=O)c1ccc(OC(C)C)c(NC(=O)c2c3c(nc4ccccc24)CCN(Cc2ccccc2)C3)c1	TDP1 cell CPT 13µM, TDP1 cell noCPT 12µM
Cc1ccc(S(=O)(=O)Nc2ccc(-c3csc(-c4ccccc4)n3)cc2)cc1	TDP1 cell CPT inconclusive, TDP1 cell noCPT inconclusive, IL-1B inflam inh -97
Oc1ccc(-c2cn3ccccc3n2)cc1O	TDP1 cell CPT 25.9µM, TDP1 cell noCPT 13µM
COc1ccc(N(C(=O)c2snc(C(N)=O)c2N)C(C(=O)NC2CCCC2)c2ccc(F)cc2)c(OC)c1 (configuration not stated)	TDP1 cell noCPT inconclusive
CN(C)S(=O)(=O)c1ccc(C(=O)Nc2nnc(Cc3ccccc3)s2)cc1	HT1080-NT tox inconclusive, HT1080 IDH1KD tx 23µM
O=C(Nc1ccc(-c2nc3ccc(NC(=O)c4cccs4)cc3[nH]2)cc1)c1cccs1	TDP1 cell CPT 1.6µM, TDP1 cell noCPT 1.6µM (no result: HT1080-NT tox, HT1080 IDH1KD tx)
CCN(C(=O)COC(=O)C1CCN(S(=O)(=O)c2cccs2)CC1)c1ccccc1	none
NC(=S)N/N=C/c1ccccc1	none
CCc1cccc(CC)c1NC(=O)C(CC)Sc1nc2ccncc2[nH]1 (configuration not stated)	none
CC[n+]1c(/C=C/Nc2ccccc2)oc2ccccc21	TDP1 cell CPT 15µM, TDP1 cell noCPT 15µM, HT1080 IDH1KD tx inconclusive
COc1ccc([C@H]2CC(=O)C=C(c3ccc(C)c(F)c3)C2)cc1	none
CCCS(=O)(=O)NC(=O)C1(C)CCCN(C(=O)c2cc(F)cc(F)c2)C1 (configuration not stated)	none
Cc1ccc(C(=O)Nc2cccc(C(F)(F)F)c2)cc1NC(=O)c1nccnc1N	none
COc1ccc(CNC(=O)Cn2c(=O)n3nc(-c4cccc(F)c4)nc3c3ccccc32)cc1OC	none (no result: HT1080-NT tox, IL-1B inflam inh, HT1080 IDH1KD tx)
OC(c1ccc(F)c(F)c1)c1nc(-c2cccc3cccnc23)cs1 (configuration not stated)	TDP1 cell CPT inconclusive, TDP1 cell noCPT inconclusive
CCc1cc2c(NCC3CCCO3)nc(C)nc2s1 (configuration not stated)	TDP1 cell CPT 13µM, TDP1 cell noCPT inconclusive
CCOC(=O)c1[nH]c(C)c(C(=O)Nc2cccc(Cl)c2C)c1C	TDP1 cell CPT 10µM, TDP1 cell noCPT 16µM, HT1080-NT tox 11µM, HT1080 IDH1KD tx 7.9µM
CCCN1CCC(NCc2cn(C)nc2-c2ccc(Oc3ccccc3)cc2)CC1	TDP1 cell CPT 5.2µM, TDP1 cell noCPT 4.6µM, HT1080-NT tox inconclusive, HT1080 IDH1KD tx inconclusive
CNc1cnc(-c2ccccc2OC)cn1	HT1080 IDH1KD tx inconclusive
CCCCCC(=O)N1C[C@@H](n2cc(-c3ccc(F)cc3)nn2)[C@H](O)C[C@@H]1c1ccc(Cl)cc1	TDP1 cell CPT 15µM, TDP1 cell noCPT 12µM, HT1080-NT tox inconclusive, IL-1B inflam inh -56, HT1080 IDH1KD tx 16µM
Cc1cccc(NC(=O)NCC2CC2)c1	none
Cc1oc(-c2ccccc2)nc1CS(=O)CC(=O)NC1CCCCCC1 (configuration not stated)	TDP1 cell CPT inconclusive
CC(=O)c1c(C)[nH]c(C(=O)NCc2ccccc2Cl)c1C	TDP1 cell CPT inconclusive, TDP1 cell noCPT inconclusive
C=C(C)c1cccc(C(C)(C)NC(=O)N(C)C2CCN(C)CC2)c1	none
CCc1nc2ccc(C(=O)Nc3cccc(OCC(=O)N(C)C)c3)cn2c1N(C)Cc1ccc(OC)cc1	TDP1 cell CPT 23µM, TDP1 cell noCPT 18µM, HT1080-NT tox inconclusive

Assay outcomes deposited in PubChem by National Center for Advancing Translational Sciences (NCATS).
